Source: PubChem BioAssay
Rpn11 inh: Rpn11 (PSMD14) deubiquitinase inhibitors, primary screen, biochemical, fluorescence polarization, uHTS; 26S proteasome non-ATPase regulatory subunit 14 (Homo sapiens), O00487; human 26S proteasome, Ub4-pepOG fluorescence polarization; 20S core pre-blocked with epoxomicin; calls only at 20 µM; 0.59% of 360,000 active;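 active = inhibition at 20 µM, scaled to each plate's controls, above about 33%, limit read from the data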
Neddyl block: inhibitors of cullin neddylation, primary screen, biochemical, TR-FRET, uHTS, NAE and Ubc12; AID 651699, 2012; 0.58% of 360,000 active; inhibition, % at 25 µM; NEDD8-conjugating enzyme Ubc12 (Homo sapiens) + NEDD8-activating enzyme E1 regulatory …; in the data active = inhibition above about 36%
Target sequence (P61081 whole entry, looked up): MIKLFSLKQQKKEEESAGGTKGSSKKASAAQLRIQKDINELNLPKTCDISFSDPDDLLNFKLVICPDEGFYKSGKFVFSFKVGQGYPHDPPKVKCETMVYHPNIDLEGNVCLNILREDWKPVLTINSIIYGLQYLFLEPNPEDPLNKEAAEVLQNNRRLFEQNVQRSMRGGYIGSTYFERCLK
Target sequence (Q13564 whole entry, looked up): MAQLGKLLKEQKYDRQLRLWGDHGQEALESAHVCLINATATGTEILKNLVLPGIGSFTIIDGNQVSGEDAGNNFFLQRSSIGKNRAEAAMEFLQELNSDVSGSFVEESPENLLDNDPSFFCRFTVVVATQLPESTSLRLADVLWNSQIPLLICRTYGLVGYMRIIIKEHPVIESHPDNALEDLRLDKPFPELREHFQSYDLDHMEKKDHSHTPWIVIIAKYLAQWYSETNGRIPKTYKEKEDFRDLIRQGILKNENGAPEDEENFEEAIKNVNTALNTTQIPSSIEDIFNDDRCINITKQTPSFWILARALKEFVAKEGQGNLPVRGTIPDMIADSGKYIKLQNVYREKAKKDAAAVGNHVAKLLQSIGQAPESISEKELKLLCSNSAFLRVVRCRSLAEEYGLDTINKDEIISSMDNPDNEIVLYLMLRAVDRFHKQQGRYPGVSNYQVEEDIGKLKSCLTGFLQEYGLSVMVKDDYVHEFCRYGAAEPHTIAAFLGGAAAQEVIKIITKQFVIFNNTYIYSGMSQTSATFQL
PKA-R1A act: activators of PKA-R1A holoenzyme, primary screen, biochemical, fluorescence polarization, Cy5-IP20, bovine R1A, mouse PKAc | cAMP-dependent protein kinase type I-alpha regulatory subunit (Bos taurus) + … | PKA-R1A dissociation; scaled: DMSO 0%, 113 µM cGMP 100% | activation, % at 11.4 µM | 0.083% of 340,000 active;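 active = percent activation above the mean of all tested compounds plus 3 SD, cut at about 19% in these data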;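 note: higher means more PKAc released from R1A so a rise in polarization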
PKA-R2B act: activators of PKA-R2B holoenzyme, primary screen, biochemical, fluorescence polarization, Cy5-IP20, human; cAMP-dependent protein kinase catalytic subunit beta (Homo sapiens) + cAMP-dependent …; PKA-R2B holoenzyme dissociation; R2B truncated from residue 108, S112A mutant; 0% DMSO only, 100% 113 µM cGMP; activation, % at 11.4 µM; 0.079% of 340,000 active;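 active = activation above a cutoff set at the mean over all compounds plus 3 SD, cut at about 18% in these data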;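 note: higher means more holoenzyme dissociation and a rise in polarization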
Rpn11 inh conf: Rpn11 (PSMD14) deubiquitinase inhibitors, confirmation, biochemical, fluorescence polarization, single concentration; 29% of 1,900 active; AID 602318, 2012; inhibition, % at 20 µM; shares compounds with Rpn11 inh; purified human 26S proteasome, Ub4-pepOG fluorescence polarization; proteasome pretreated with epoxomicin
MMP-2 counter: MMP-2 enzyme inhibition, confirmation, counter-screen for RPN11 inhibitor project, biochemical, fluorescence, single concentration; AID 602330, 2012; recombinant MMP-2, FRET peptide cleavage fluorescence; 4% of 1,900 active; shares compounds with Rpn11 inh; inhibition, % at 20 µM;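 note: human MMP-2 activated beforehand with APMA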
Thrombin inh: bovine thrombin protease inhibition, confirmation, counter-screen for Rpn11 inhibitor project, biochemical, fluorescence polarization, single concentration. shares compounds with Rpn11 inh. bovine thrombin cleavage of Ub4-pepOG. inhibition, % at 20 µM. 13% of 1,900 active;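 active = mean inhibition at least 40% at 20 µM, or signal 3 deviations below plate average, so some actives read negative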;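 note: plate controls were thrombin with DMSO for no effect and buffer wells lacking thrombin for full effect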
An asterisk follows results filed as active. Shown are actives, neighbours in structure and some others; about 1.3% of the full set was active somewhere. Cut-off read from the data, not from the text of the source, unless noted: active = inhibition above about 40%; inactive = the rest.

Screening Cc1cc(C)nc(N/N=C/c2cc(C)n(CC(F)(F)F)c2C)n1 returned Rpn11 inh inactive, Neddyl block -0.2, PKA-R1A act 8.5 and PKA-R2B act 4.5.
Screening CCCCCCN1C=CC=C/C1=C\C=C(C#N)C#N returned Rpn11 inh active, Neddyl block -60.1, Rpn11 inh conf 3.9, MMP-2 counter -4.9 and Thrombin inh 11.3.
Cn1c(=O)c2c(n(C)c1=O)n(C)c(=O)n2C was read as Rpn11 inh inactive and Neddyl block 0.5.
Screening COc1cc(/C=C2\SC(=Nc3ccccc3OC)NC2=O)ccc1O returned Rpn11 inh active, Neddyl block -20.7, PKA-R1A act -8.1, PKA-R2B act 2.9, Rpn11 inh conf 47.4*, MMP-2 counter 13.8 and Thrombin inh 51.1*.
`Cc1ccc(C)n1-c1ccc(C(=O)/C=C/N(C)C)cc1` gave Rpn11 inh active, Neddyl block 5.8, PKA-R1A act -12.6, PKA-R2B act 5.9, Rpn11 inh conf 8.3, MMP-2 counter -53.4 and Thrombin inh -2.0.
`O=C(CSc1nc2ccccc2o1)Nc1nc2ccccc2s1` gave Rpn11 inh inactive, Neddyl block -237.5, PKA-R1A act -0.7 and PKA-R2B act -9.9.
`O=S(=O)(c1cccc2ccccc12)N1CCC2CC1c1cc(Cl)ccc12` (stereo not drawn) gave Rpn11 inh inactive, Neddyl block -3.3, PKA-R1A act 2.1 and PKA-R2B act -5.4.
For Cc1ccnc(NS(=O)(=O)c2ccc(NC(=O)c3cc(-c4ccc(Br)cc4)nc4ccccc34)cc2)n1 the results were Rpn11 inh active, Neddyl block -56.0, PKA-R1A act -14.2, PKA-R2B act 1.4, Rpn11 inh conf 17.8, MMP-2 counter 10.0 and Thrombin inh 7.8.
O=C(COC(=O)/C=C/c1ccco1)NCCN1C(=O)CSC1=O was read as Rpn11 inh inactive, Neddyl block -8.6, PKA-R1A act -3.6 and PKA-R2B act 1.0.
`Cc1ccsc1C(=O)OC(C)C(=O)NC1CCCCC1C` (stereo not drawn) gave Rpn11 inh inactive, Neddyl block 1.5, PKA-R1A act -10.8 and PKA-R2B act -2.7.
`O=C(Nc1ccc(O)c(-c2nc3ccccc3s2)c1)C1=COCCO1` gave Rpn11 inh inactive, Neddyl block inactive, PKA-R1A act 9.9 and PKA-R2B act 10.2.
For C#CCOCCOCCOCCNc1nc(N2CCN(C(=O)CCCCCCCCCCNC(=O)[C@H](CCCCN)n3cc(C[C@@H](C)CC)nn3)CC2)nc(N2CCN(C(=O)CCCCCCCCCCNC(=O)[C@H](CCCCN)n3cc(C[C@@H](C)CC)nn3)CC2)n1 the results were Rpn11 inh active, Neddyl block 12.8, PKA-R1A act -1.1, PKA-R2B act -1.6, Rpn11 inh conf 44.6*, MMP-2 counter -56.3 and Thrombin inh 29.0.
`CCNc1nnc(-c2ccncc2)s1` gave Rpn11 inh inactive, PKA-R1A act -3.6 and PKA-R2B act 9.1.
COc1cc(/C=C/c2nc3ccccc3c(=O)[nH]2)cc(Cl)c1O was read as Rpn11 inh active, Neddyl block -13.6, PKA-R1A act -3.8, PKA-R2B act -6.6, Rpn11 inh conf 1.8, MMP-2 counter 12.5 and Thrombin inh 157.8*.
Screening COc1ccc(OC)c(S(=O)(=O)NCC(=O)O)c1 returned Rpn11 inh inactive, Neddyl block -1.7, PKA-R1A act 0.4 and PKA-R2B act -3.2.
`Cn1nccc1NC(=O)COCC(=O)O` gave Rpn11 inh inactive, Neddyl block 0.9, PKA-R1A act -6.8 and PKA-R2B act -1.9.
For CCOP(=O)(c1ccccc1)c1nc(-c2ccc(F)cc2)oc1N1CCCCC1 (stereo not drawn) the results were Rpn11 inh active, Neddyl block 29.8, PKA-R1A act -8.4, PKA-R2B act -3.6, Rpn11 inh conf -6.3, MMP-2 counter -20.4 and Thrombin inh -15.8.
COc1cc(/C=C2\SC(=S)N(NC(=O)c3cccc(O)c3)C2=O)ccc1O was read as Neddyl block -56.3, PKA-R1A act 3.3 and PKA-R2B act -3.8.
`CCOC(=O)Cc1csc(NC(=O)/C=C/c2ccco2)n1` gave Rpn11 inh inactive, Neddyl block -5.8, PKA-R1A act 0.5 and PKA-R2B act -2.2.
Screening Cc1cccc(N=C2NC(=O)/C(=C\c3cccs3)S2)c1 returned Rpn11 inh active, Neddyl block -12.6, PKA-R1A act 0.4, PKA-R2B act 1.7, Rpn11 inh conf -1.3, MMP-2 counter -39.9 and Thrombin inh -11.8.
O=C(Nc1ccc(-c2nc3ccccc3[nH]2)cc1)c1ccco1 was read as Rpn11 inh inactive, Neddyl block 35.5, PKA-R1A act -0.6 and PKA-R2B act -8.2.
For Cn1c(=O)oc2cc(S(=O)(=O)NCC3CCCO3)ccc21 (stereo not drawn) the results were Rpn11 inh active, Neddyl block 5.1, PKA-R1A act -8.8, PKA-R2B act -8.9, Rpn11 inh conf 21.8, MMP-2 counter -3.7 and Thrombin inh 19.7.
`O=C(Nc1ccc(Cl)cc1F)C1CCN(S(=O)(=O)c2cccc3nonc23)CC1` gave Rpn11 inh inactive, Neddyl block -30.7, PKA-R1A act 7.8 and PKA-R2B act 0.0.
`CCOc1ccc2nc(NC(=O)Cn3[nH]c(=O)c4ccccc4c3=O)sc2c1` gave Rpn11 inh active, Neddyl block -5.0, PKA-R1A act 2.5, PKA-R2B act 10.9, Rpn11 inh conf 56.5*, MMP-2 counter -4.1 and Thrombin inh 25.2.
For COc1c(C)oc2cc(O)ccc2c1=O the results were Rpn11 inh inactive, PKA-R1A act 0.4 and PKA-R2B act 4.3.
